From PubChem
A selection: hits, their analogues and other compounds. The true share with any hit is near 11%.
ALDH1A1 inh: inhibitors of human aldehyde dehydrogenase 1A1. P00352. Purified ALDH1A1, NADH fluorescence, propionaldehyde substrate. Potency, µM (top dose mostly 75.3 µM), hits mostly inhibitors. actives 7.3% (n = 220,000). AID 1030
PNC inhibitor: blocks assembly of the perinucleolar compartment; PC3M PTB-GFP, PNC prevalence imaging, 16 h; hits give low values; activity change (PNC), negative = inhibition, % at 10 µM; actives 3.1% (n = 140,000);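 active means readout at or below -70, meaning at least 70% loss of cells showing the perinucleolar compartment, a nuclear body marking cancer cells; inconclusive means readout between -30 and a set limit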
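PC3M cells stably expressing PTB-GFP, 750–1000 cells/well, treated 16 h at 37 °C with compound (23 nl of library stock), in duplicate. After paraformaldehyde fixation and Hoechst stain, imaged at 20x; PNC prevalence scored by image analysis.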
HPGD block: HPGD (human) dehydrogenase inhibition | purified HPGD, NADH fluorescence kinetic, PGE2 substrate | actives 4.3% (n = 150,000) | P15428 | Potency, µM, usual class: inhibitors | AID 894
Target sequence (P15428 whole entry, looked up): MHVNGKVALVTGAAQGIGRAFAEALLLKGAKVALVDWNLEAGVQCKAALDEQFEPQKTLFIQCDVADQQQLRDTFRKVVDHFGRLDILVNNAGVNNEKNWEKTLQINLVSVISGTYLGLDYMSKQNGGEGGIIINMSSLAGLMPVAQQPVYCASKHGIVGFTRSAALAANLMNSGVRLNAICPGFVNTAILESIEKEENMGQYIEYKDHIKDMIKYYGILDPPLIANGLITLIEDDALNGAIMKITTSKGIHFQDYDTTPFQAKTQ
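NADH formation kinetics: reaction with 30 uM PGE2 and 1 mM NAD+ (final), 20 nM enzyme, Tris-HCl pH 8 with Tween 20, after 15 min compound preincubation at room temperature. Fluorescence change, last versus first of five reads.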
A number is an active result; . = inactive; ? = inconclusive; / = not tested or not shown; [ ] = another dose, or the depositor's remark. Unless noted, the call rests on the fitted dose curve; in most records, active means well fitted inhibition curve with a large enough effect (not every such curve was filed as active); inconclusive means small, poorly fitted or top-dose-only effect, or another doubt; inactive means no such curve, though single readings can be large or run the other way.

SMILES | ALDH1A1 inh | PNC inhibitor | HPGD block
O=C(c1ccc2c(c1)N(Cc1cccc(Cl)c1)C(=O)c1ccccc1S2(=O)=O)N1CCN(c2ccccn2)CC1 | 20µM | / | /
COC(CSc1ncnc2c1oc1nc3c(cc12)COC(C)(C)C3)OC | 3.2µM | / | /
CCCOc1ccc(C2C(C(=O)c3ccc(C)o3)=C(O)C(=O)N2CCN2CCOCC2)cc1OC (stereo unspecified) | ? | . | .
COc1ccc(S(=O)(=O)N(C)CC(=O)O)cc1C | . | / | .
CC(C)c1ccc(OCC(=O)Nc2cccc(C(=O)Nc3ccccc3C(=O)O)c2)cc1 | 20µM | / | /
O=S(=O)(c1ccccc1)N1CCC2(CC1)CN(c1ccncc1)C2 | . | / | .
COc1ccc(-c2noc(CN3CCN(c4ccccc4F)CC3)n2)cc1OC | ? | . | .
Cc1nnc(NS(=O)(=O)c2ccc(N)cc2)s1 | . | . | .
CCOC(=O)c1c(NC(=S)Nc2ccccc2)sc(C)c1C | 25µM | ? | 22µM
COc1ccc(CNC(=O)C2COc3ccccc3O2)c(OC)c1 (stereo unspecified) | ? | . | 4.5µM
CC1(C)CC(Nc2ccc(Nc3ccccc3)cc2)CC(C)(C)N1 | ? | / | .
COC(=O)c1ccc(-c2ccc(C(=O)N3CCCN(C)CC3)cc2)cc1 | . | . | 1.3µM
COc1ccc2nccc(SCC(=O)O)c2c1 | .[13.5 µM] | / | .
Cc1ccc(NC(=O)/C(=C/c2cccs2)NC(=O)c2ccco2)c(C)c1 | . | . | .
O=c1cc(-c2ccco2)nc(-c2cccs2)o1 | 14µM | . | .
CCNC(=S)Nc1ccc(N2CCCCC2)cc1 | 25µM | / | /
CCCCOc1ccc(C(=O)N/C(=C\c2cccc([N+](=O)[O-])c2)C(=O)OCCC)cc1 | . | . | .
CCOc1ccc(C(=O)O)cn1 | . | / | /
COC(=O)c1nnn(-c2nc(N(C)C)nc(N(C)C)n2)c1C | . | / | /
COc1ccc(S(=O)(=O)NCC2CCCN(C(=O)c3cccs3)C2)cc1 (stereo unspecified) | 1.1µM | / | /
COc1ccccc1NC(=O)c1ccc(-n2cccn2)nc1 | . | . | .
NC(=O)Cc1nc2scc(-c3ccccc3)c2c(=O)[nH]1 | 12.6µM | / | /
O=C(OCn1ncc(Br)c(Br)c1=O)c1c(F)cccc1F | 0.5µM | ? | 28µM
Cc1cc(NCCO)nc(-n2nc(C)cc2C)n1 | ? | . | /
CN(C(=O)COC(=O)c1ccc(Cl)nc1)C1CCS(=O)(=O)C1 (stereo unspecified) | . | / | /
SMILES | ALDH1A1 inh | PNC inhibitor | HPGD block
COc1ccc(-c2[nH]ncc2CN(Cc2nccn2C)C(C)C)c(F)c1 | 22.4µM | / | /
CCCN1CC=C2C(C#N)=C(N)C(C#N)(C#N)C(c3cccc(OC)c3OC)C2C1 (stereo unspecified) | ? | -95 | ?
CCN(CC)C(=O)Cn1cc(C(=O)C(=O)NCCCn2ccnc2)c2ccccc21 | . | / | /
C=CCOc1ccc(C2CC(C)=NN2c2ccccc2)cc1 (stereo unspecified) | . | ? | .
CC[C@@H]1/C=C(\C)C[C@H](C)C[C@H](OC)[C@H]2O[C@@](O)(C(=O)C(=O)N3CCCC[C@H]3C(=O)O[C@H](/C(C)=C/[C@@H]3CC[C@@H](O)[C@H](OC)C3)[C@H](C)[C@@H](O)CC1=O)[C@H](C)C[C@@H]2OC | . | / | /
O=C(Nc1ccccc1)[C@@]12C[C@@H]1/C(=N/O)c1ccccc1O2 | . | / | .
CCOc1cc(CC(=O)N[C@@H](CC(C)C)c2ccccc2N2CCCCC2)ccc1C(=O)O | . | / | .
O=C(Nc1ccc2c(c1)OCCO2)C1CCN(C(=O)c2ccc(Br)cc2)CC1 | ? | . | .
CCOC(=O)OCC1OC(C#Cc2ccc(F)cc2F)C=CC1OC(=O)OCC (stereo unspecified) | .[13.5 µM] | / | /
COc1ccc(/C=C/C(=O)c2ccoc2)cc1 | ? | . | ?
[O-]/C(=C(\C(=S)Nc1cccc2ccccc12)[n+]1cccc(CO)c1)c1ccc(Cl)s1 | 12.6µM | / | /
CCCCNS(=O)(=O)c1ccc(NC(=O)c2c(-c3ccccc3Cl)noc2C)cc1 | . | . | .
Cc1ccc(-c2nnn(CC(=O)N3CCCCC3)n2)o1 | . | / | /
COCCOC(=O)C1=C(N)Oc2c(oc(CO)cc2=O)C1c1c(F)cccc1Cl (stereo unspecified) | . | . | .
Cn1ncc(N=Cc2ccc([N+](=O)[O-])cc2)c1C(=O)Nc1ccccc1 | . | / | /
CC(=O)N1CCC2(CC1)CN(c1ccccc1)C2 | 16µM | / | .
CCCCNC(=S)NC(=O)c1ccc(Cl)cc1Cl | 25µM | ? | .
CCc1cc2c(=O)c(-c3cnn(-c4ccccc4)c3)c(C)oc2cc1OCC(=O)Nc1ccc(F)c(F)c1 | . | ? | .
C=CCn1c(SCC(=O)Nc2ccc(F)cc2)nc2cc(C(=O)O)ccc2c1=O | . | / | /
CCOC(=O)C(Oc1ccc2c(-c3ccccc3)cc(=O)oc2c1)c1ccccc1 (stereo unspecified) | ? | ? | .
O=C(O)CNS(=O)(=O)c1c(Cl)cccc1Cl | . | / | /
CCN(CC)CC(=O)Nc1ccc2c(c1)N(C(=O)CN(CC)CC)c1ccccc1CC2 | . | . | .
N#CCCN(Cc1cccnc1)C(=O)Nc1ccc(Cl)c(Cl)c1 | . | . | .
C#CCSc1nnnn1-c1cccc(Cl)c1 | . | / | /
COc1cc(C(=O)N(Cc2ccco2)Cc2cc3ccccc3[nH]c2=O)cc(OC)c1OC | 22µM | . | .
SMILES | ALDH1A1 inh | PNC inhibitor | HPGD block
O=C(NCc1ccco1)c1ccc(S(=O)(=O)N2CCOCC2)cc1 | 16µM | . | 16µM
Cc1ccc(-c2noc(C3CCCN(S(=O)(=O)c4ccc(S(=O)(=O)N(C)C)cc4)C3)n2)o1 (stereo unspecified) | 25.1µM | . | .
COc1ccc(NC(=O)Cn2nnc(-c3ccccc3NC(=O)C3CC3)n2)cc1 | . | -103.7 | /
NC(=S)N/N=C/c1ccccc1OCCSc1ccc(Cl)cc1 | . | . | 35µM
CS(=O)(=O)Nc1cccc(-c2ccc3ncnc(Nc4ccc(F)cc4)c3c2)c1 | . | / | ?
O=C(NCc1cccs1)C1CCCCC1 | . | ? | 14.1µM
CC(=O)C1=C(C)NC(SCc2cccc([N+](=O)[O-])c2)=C(C#N)C1c1ccco1 (stereo unspecified) | ? | . | .
COc1cccc(CNc2ccc3nc(-c4ccc(N)cc4)c(OC)n3n2)c1 | . | / | .
CCOC(=O)c1ccc(NC(=O)C(C)N2C(=O)c3ccccc3C2=O)cc1 (stereo unspecified) | ? | ? | .
CC(=O)c1cc(NC(=O)c2ccc(C)cc2)c(=O)oc1/C=C/N(C)C | ? | . | .
CCOC(=O)c1c(NC(=O)C2CC2)sc(C)c1CC | 22.4µM | . | ?
CC(C)On1c(SC(C)C)nc2ccccc2c1=O | ? | . | .
CC(C)NC(=O)c1onc(CSc2ccccc2)c1C(=O)O | . | . | .
COc1cccc(CC(NC(C)=O)C(=O)NC2CCN(c3nnnn3-c3ccccc3)CC2)c1 (stereo unspecified) | 14µM | . | .
COCCn1c(N)c(N(Cc2ccccc2)C(=O)C2CCCC2)c(=O)[nH]c1=O | . | / | /
COc1ccc(S(=O)(=O)NCCc2nnc3ccc(SCc4cccnc4)nn23)cc1 | . | / | /
COCC(=O)N1CCN(c2nc3ccccc3o2)CC1 | . | / | /
COC(=O)COc1ccc(S(=O)(=O)N2CCN(c3ccc(OC)cc3)CC2)cc1 | . | / | /
CCN1CCN(C(=O)c2ccccc2NS(=O)(=O)c2ccc(Cl)cc2)CC1 | . | / | /
COc1ccccc1N(O)C1CC(=O)N(c2ccc(Br)cc2)C1=O (stereo unspecified) | 17.8µM | ? | 28.2µM
Cc1c(NC(=O)CSc2ncnc3ccccc23)c(=O)n(-c2ccccc2)n1C | . | / | /
